Laboratory results reported in PMC4552634, “A New Set of Chemical Starting Points with Plasmodium falciparum Transmission-Blocking Potential for Antimalarial Drug Discovery” (PLoS ONE, 2015).
Out of some 13,000 compounds screened, about 3,200 (25%) showed an effect of 50% or more. Some of the results follow.

These molecules were tested on P. falciparum stage V gametocytes. Conditions: 48 h, 5 µM; inhibitor.
Design: BacTiter-Glo ATP luminescence viability of purified stage V gametocytes in 384-well plates, per cent inhibition versus DMSO
With `CCCN1CCN(CCCNC(=O)c2cc3c(Cl)nc4ccc(C)cc4c3s2)CC1` [TCMDC-124441] the “% Inhibition” value was 16.62%.
In the case of `COc1ccc(NC(=O)/C=C/c2ccccc2Cl)cc1OCCN1CCC(NCc2cccnc2)CC1` [TCMDC-140758], the “% Inhibition” value is reported as -13.35%.
`O=C(Cc1n[nH]c(=O)c2ccccc12)Nc1cccc(C(=O)Nc2cccc(C(F)(F)F)c2)c1` [TCMDC-125260] was tested, and the “% Inhibition” value was 48.65%.
For `Cc1ccc(C(C(=O)Nc2ccc(N3CCNCC3)c(Cl)c2)c2ccccc2)cc1` (stereo not drawn) [TCMDC-134292], the “% Inhibition” value was 32.74%.
For `O=C(/C=C/c1ccc(Cl)c(Cl)c1)N1CCC(CCCN2CCC(c3c[nH]c4ccccc34)CC2)CC1` [TCMDC-139795], the “% Inhibition” value was 25.74%.
With `CNCCNCc1ccc(-c2cccc(-c3nc4ccc(C(F)(F)F)cc4[nH]3)c2)cc1` [TCMDC-132826] the “% Inhibition” value was 78.68%.
For `O=C(Nc1ccc(S(=O)(=O)N2CCCCCC2)cc1)c1cc(-c2ccccc2O)n[nH]1` [TCMDC-125203], the “% Inhibition” value was -36.28%.
With `COc1ccc(NC(=O)Nc2cccc(-c3cccc(-c4nc5c(C)cccc5[nH]4)c3)c2)cc1` [TCMDC-133247] the “% Inhibition” value was -12.94%.
For `CCOc1ccc(-c2nonc2NC(=O)c2ccccc2Cl)cc1OCC` [TCMDC-125205], the “% Inhibition” value was 48.31%.
For `COCCNCc1cccc(-c2cccc(CNC3CCN(Cc4ccccc4)CC3)c2)c1` [TCMDC-140481], the “% Inhibition” value was 99.88%.
`COc1ccccc1CCNc1ncnc2c1[nH]c1ccc(F)cc12` [TCMDC-124556] was tested, and the “% Inhibition” value was 39.14%.
For `COc1ccc(C2C(C(=O)OC3CCCC3)=C(C)NC3=C2C(=O)CCC3)cc1Br` (stereo not drawn) [TCMDC-124211], the “% Inhibition” value was -24.26%.
`CN1CCC(NCc2ccc(-c3ccc(S(=O)(=O)NCc4ccccc4)c(F)c3)cc2)CC1` [TCMDC-132235] was tested, and the “% Inhibition” value was 73.08%.
`COc1ccc(-c2ccc(NC(=O)c3ccccc3)cc2)cc1CN1CCCN(C)CC1` [TCMDC-132535] was tested, and the “% Inhibition” value was 93.82%.
`O=C1C(=Cc2cc(Cc3ccccc3)ccc2O)SC(=S)N1Cc1ccccc1` [TCMDC-124107] was tested, and the “% Inhibition” value was 17.72%.
In the case of `CCN(CC)CCNC(=O)c1ccc(N=Cc2c(O)[nH]c3ccc(S(=O)(=O)Cc4c(Cl)cccc4Cl)cc23)cc1` [TCMDC-135945], the “% Inhibition” value is reported as 35.17%.
In the case of `O=C(O)C(F)(F)F.c1cc(CN2CCN(c3ccncc3)CC2)cc(-c2ccc(-c3nc4ccccc4[nH]3)s2)c1` [TCMDC-132909], the “% Inhibition” value is reported as 11.83%.
For `COc1ccc(CNC(=O)c2cnc3c(O)cccc3c2Nc2cccc(NC(=O)c3ccc(Cl)c([N+](=O)[O-])c3)c2)cc1.O=C(O)C(F)(F)F` [TCMDC-139609], the “% Inhibition” value was 35.62%.
`CS(=O)(=O)Nc1cccc(-c2cnc3[nH]cc(-c4ccc(C(=O)O)c(F)c4)c3c2)c1` [TCMDC-136221] was tested, and the “% Inhibition” value was 80.96%.
With `O=C(N[C@@H](Cc1ccccc1)C(=O)NC1CCCCCC1)c1ccc(O)c(-c2cccc(C(F)(F)F)c2)c1` [TCMDC-140813] the “% Inhibition” value was 18.86%.
For `CCn1c(C)c(C)c2cc(C(=O)Nc3ccon3)ccc21` [TCMDC-124915], the “% Inhibition” value was 28.52%.
For `CC[C@H](C)[C@H](NC(=O)[C@H](CC1CCCCC1)[C@H](CC)N(O)C=O)C(=O)Nc1ccccn1` [TCMDC-137215], the “% Inhibition” value was 2.069%.
`CC(Cc1ccc(C(=O)OCCOC(=O)c2ccc(CC(C)NCC(O)c3cccc(C(F)(F)F)c3)cc2)cc1)NCC(O)c1cccc(C(F)(F)F)c1` (stereo not drawn) [TCMDC-131544] was tested, and the “% Inhibition” value was 75.47%.
With `O=C(/C=C/c1ccc(Cl)c(Cl)c1)NCCCCCN1CC[C@H](NC(=O)c2sc3ccccc3c2Cl)C1` [TCMDC-139562] the “% Inhibition” value was 48.14%.
In the case of `CCN(CC)CCN(Cc1ccc(-c2ccc(C(F)(F)F)cc2)cc1)C(=O)Cn1cc(Cc2cnn(C)c2)c(=O)nc1/C=C/c1ccc(F)cc1` [TCMDC-140741], the “% Inhibition” value is reported as 95.48%.
With `Cc1cccc2[nH]c(-c3ccc(-c4cccc(CNCc5ccccc5)c4)cc3)nc12` [TCMDC-132707] the “% Inhibition” value was -22.49%.
For `c1cncc(NCc2ccc(-c3cc4ccncc4cc3OC3CCNCC3)s2)c1` [TCMDC-134161], the “% Inhibition” value was 28.32%.
For `CCc1cc2c3c(N)nc(N)nc3ccc2n1C(CC)CC` [TCMDC-137309], the “% Inhibition” value was 2.246%.
For `COc1cccc2cc(C(=O)N[C@@H](CC(C)C)C(=O)N[C@H](/C=N/N3C(=O)CN(Cc4ccccc4)C3=O)CCc3ccccc3)oc12` [TCMDC-136198], the “% Inhibition” value was -10.77%.
For `CN1CCCN(c2ccnc3cc4c(cc23)N(C(=O)c2ccccc2Cl)CC4)CC1` [TCMDC-140239], the “% Inhibition” value was 27.46%.
In the case of `Cc1cc(C(=O)NC2CCN(Cc3ccccc3)CC2)ccc1-c1nc2cc(Cl)c(Cl)cc2[nH]1` [TCMDC-140081], the “% Inhibition” value is reported as 10.28%.
`COc1c(C2=CCN(CCCCNC(=O)c3ccc(-c4ccc(C#N)cc4)cc3)CC2)ccc2c1CCCC2` [TCMDC-138753] was tested, and the “% Inhibition” value was -8.55%.
`Cc1cccc2nc(-c3ccc(-c4ccc(CN5CCC(C(N)=O)CC5)cc4)s3)[nH]c12.O=C(O)C(F)(F)F` [TCMDC-132695] was tested, and the “% Inhibition” value was 10.69%.
For `FC(F)(F)c1ccc2[nH]c(-c3ccc(-c4ccc(CNCC5CCCO5)cc4)cc3)nc2c1.O=C(O)C(F)(F)F` (stereo not drawn) [TCMDC-133096], the “% Inhibition” value was -14.34%.
For `COc1ccc2cc(C(=O)Nc3ccc4c(c3)CCN(C3CCC3)CC4)ccc2c1` [TCMDC-136082], the “% Inhibition” value was -6.595%.
In the case of `COc1ccc(-c2ccccc2CNc2nc(NCCc3ccc(O)cc3)nc(N3CCNCC3)n2)cc1` [TCMDC-133785], the “% Inhibition” value is reported as 16.29%.
`COc1ccc(C(=O)CCC(=O)N(Cc2ccc(-c3ccc(CNCCc4ccc(S(C)(=O)=O)cc4)cn3)cc2)C2CCN(Cc3ccccc3)CC2)cc1F` [TCMDC-141516] was tested, and the “% Inhibition” value was 12.43%.
With `CCCC(C)N(Cc1ccc(C(C)(C)C)cc1)C(=O)c1cccc(C#N)c1` (stereo not drawn) [TCMDC-139784] the “% Inhibition” value was -24.96%.
With `O=C(NC1CCN(CCC(NC(=O)c2ccccc2)c2ccc(Cl)c(Cl)c2)CC1)c1ccc(Cl)cc1` (stereo not drawn) [TCMDC-141712] the “% Inhibition” value was -1.186%.
With `COc1cccc(-c2cc(C(=O)Nc3cc(Oc4ccc(O)cc4)cc([N+](=O)[O-])c3)on2)c1` [TCMDC-125290] the “% Inhibition” value was -10.41%.
`CC(=O)Nc1ccc(C(=O)Nc2cccc(-c3ccc(-c4nc5ccccc5[nH]4)cc3)c2)cn1` [TCMDC-136827] was tested, and the “% Inhibition” value was 76.21%.
For `CN1CCN(CCCN(Cc2cccc(-c3ccc(CNCCc4ccccc4)cc3)c2)C(=O)c2cccs2)CC1` [TCMDC-140568], the “% Inhibition” value was 106.4%.
With `O=C(c1ccc(Cl)cc1)N1CCOC(CCN2CCC(c3ccccc3)CC2)(c2ccc(Cl)c(Cl)c2)C1` (stereo not drawn) [TCMDC-135351] the “% Inhibition” value was -32.03%.
With `O=C(NCCc1ccccc1)N(Cc1ccccc1-c1ccc(CNC2CCCC2)cc1)C1CCN(Cc2ccccc2)CC1` [TCMDC-140613] the “% Inhibition” value was 98.8%.
`Cc1cc2ncn(-c3ccnc(N4CCN(CCCN5CCCC5)CC4)n3)c2cc1C` [TCMDC-136311] was tested, and the “% Inhibition” value was 9.256%.
With `O=S(=O)(NCCN1CCCC1)c1ccc(-c2cccc(CNC3Cc4ccccc4C3)c2)s1` [TCMDC-132217] the “% Inhibition” value was 90.5%.
In the case of `CC(C)c1ccc(S(=O)(=O)Nc2cccc(CCN3CCC(N4CCCCC4)CC3)c2)cc1` [TCMDC-134075], the “% Inhibition” value is reported as 76.83%.
With `O=C(NC1CCN(Cc2ccccc2)CC1)c1cccc(Nc2nc(-c3ccccc3)cs2)c1` [TCMDC-136774] the “% Inhibition” value was 0.9462%.
With `O=C(c1cccs1)N(Cc1cccc(-c2ccc(CNC3CCCC3)cc2)c1)C1CCN(Cc2ccccc2)CC1` [TCMDC-140567] the “% Inhibition” value was 107%.
In the case of `COc1cccc2sc(Nc3nc(-c4ccccn4)cs3)nc12` [TCMDC-125543], the “% Inhibition” value is reported as 33.34%.
For `CCCCCC(C)N=C(Nc1ccc(C#N)cc1O)Nc1cccc(Cl)c1Cl` (stereo not drawn) [TCMDC-140222], the “% Inhibition” value was -21.37%.
With `Cc1cc(C2CCN(CCCCNC(=O)c3ccc(NC(=O)c4ccc(Cl)cc4)cc3)CC2)c(C)cc1OCc1nccn1C` [TCMDC-138326] the “% Inhibition” value was 1.081%.
In the case of `O=C(/C=C/c1ccc(Cl)c(Cl)c1)NCC1CCN(Cc2ccc(O)cc2)CC1` [TCMDC-141740], the “% Inhibition” value is reported as 34.51%.
`CCC(C)NC(=O)CN1CN(c2ccccc2)C2(CCN(C(=O)c3ccc(C(C)(C)C)cc3)CC2)C1=O` (stereo not drawn) [TCMDC-125176] was tested, and the “% Inhibition” value was -75.94%.
`Cc1ccc(C2CC(=O)CC(c3ccccn3)C2[N+](=O)[O-])cc1` (stereo not drawn) [TCMDC-139131] was tested, and the “% Inhibition” value was 6.685%.
In the case of `CC1CN(Cc2ccc(-c3ccc(-c4nc5ccccc5[nH]4)cc3)cc2)CC(C)O1.O=C(O)C(F)(F)F` (stereo not drawn) [TCMDC-133828], the “% Inhibition” value is reported as -35.16%.
With `O=c1cc(NCCCNCc2[nH]c3cc(Cl)ccc3c2Cl)[nH]c2ccccc12` [TCMDC-139966] the “% Inhibition” value was -23.52%.
With `Cc1cccc2[nH]c(-c3cccc(-c4cccc(NC(=O)Nc5ccc(Cl)cc5)c4)c3)nc12` [TCMDC-133179] the “% Inhibition” value was -25.81%.
In the case of `COc1ccc(CNCc2ccc(-c3ccc(-c4nc5ccccc5[nH]4)cc3)cc2)cc1.O=C(O)C(F)(F)F` [TCMDC-132730], the “% Inhibition” value is reported as 80.88%.
In the case of `CCCCCCN1CCC(NCc2cccc3ccccc23)CC1` [TCMDC-141665], the “% Inhibition” value is reported as -97.34%.
For `O=C(Nc1ccc(Br)c(C(F)(F)F)c1)c1cccc([N+](=O)[O-])c1` [TCMDC-123520], the “% Inhibition” value was -21.49%.
For `CCOc1ccc(Nc2nc(N)c3ccccc3n2)cc1.Cl` [TCMDC-123748], the “% Inhibition” value was 31.55%.
For `OC(CN1CCN(Cc2ccccc2)CC1)Cn1c(-c2ccccc2)c(-c2ccccc2)c2ccccc21` (stereo not drawn) [TCMDC-124021], the “% Inhibition” value was 9.388%.
In the case of `CC(C)CNC(=O)c1ccc(-c2cccc(CN3CCC(N4CCCC4)CC3)c2)nc1` [TCMDC-134223], the “% Inhibition” value is reported as 24.52%.
`COc1ccccc1NC(=O)OC(COc1ccc(N)cc1)CN1CC=C(c2ccccc2)CC1` (stereo not drawn) [TCMDC-136486] was tested, and the “% Inhibition” value was 60.38%.
`Cc1c(CCc2cccc(F)c2F)[nH]c2ccccc2c1=O` [TCMDC-141293] was tested, and the “% Inhibition” value was 23.35%.
